Assay [1] is described as follows: P-glycoprotein substrates identified in KB-8-5-11 adenocarcinoma cell line, qHTS therapeutic library screen (AID 1346987). Further: nearly all actives have a fitted effect of over 65% in size. Further: potency means the concentration at half of the fitted maximal effect. Put shortly:
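Compounds are pinned in dose-response onto KB-8-5-11 cells (500 cells/well, colchicine-free medium) and left 72 h at 37 degree C. CellTiter-Glo luminescence then yields AC50 values.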

Assay [2] is described as follows: Natriuretic polypeptide receptor (hNpr1) antagonism - Pilot counterscreen GloSensor control cell line (AID 1347045; calls by dose curve; further: series mostly up to about 38 µM). The method, boiled down: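 Control counterscreen: luciferase cGMP-biosensor HEK293 cells (no Npr1) received compound for 30 min at room temperature after GloSensor substrate loading. Luminescence was measured before and 20 min after soluble guanylyl cyclase activation by 50 uM nitroprusside.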

Assay [3] concerns the target Atrial natriuretic peptide receptor 2 (Homo sapiens) (UniProt P20594). The experiment in a line: Natriuretic polypeptide receptor (hNpr2) antagonism - Pilot subtype selectivity assay (AID 1347050; calls by dose curve). Put shortly:
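Antagonist mode: compounds (LOPAC1280, seven 1:5 dilutions) added 30 min before 1 nM hNppC stimulation of hNpr2-HEK293 cGMP-sensor cells; luminescence read before and 20 min after agonist at ambient temperature.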

A short description of assay [4]: NS1 protein of Zika virus - qHTS assay to identify small molecule inhibitors in human HEK 293 cells (AID 1347053). Further: series mostly up to about 46 µM; nearly all actives have a fitted effect of over 55% in size. The method, boiled down: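 Read-out is a two-antibody TR-FRET for ZIKV NS1, normalized between uninfected cells and infected cells. Compound added 1 h before MR766 infection at MOI 0.5; human HEK 293 cells incubated 24 h, 37 C.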
Background: qHTS replaces the single test concentration by a dilution series.

Assay [5] deals with Tyrosine-protein phosphatase non-receptor type substrate 1 (Homo sapiens) + Leukocyte surface antigen CD47 (Homo sapiens) (UniProt P78324+Q08722). As to the kind of experiment: CD47-SIRPalpha protein protein interaction - LANCE assay qHTS validation (AID 1347057; active means well fitted curve in the direction sought with a large enough effect in the signal ratio, with a control signal flat, not every such curve was filed as active; the % refers to the signal ratio; further: series mostly up to about 38 µM). Put shortly:
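Inhibition of soluble CD47/SIRPalpha ectodomain association by titrated compounds, measured as 665/615 nm time-resolved FRET ratio after sequential 30 min room-temperature incubations.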

The target in assay [6] is Parathyroid hormone/parathyroid hormone-related peptide receptor (Homo sapiens) (UniProt Q03431). The experiment in a line: qHTS for PTHR1 Agonists: Optimization Screen against the NCGC LOPAC library (AID 1347079).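 Further: GloSensor cAMP luminescence in HEK-293 GP2 cells expressing human PTHR1 with IBMX.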 Put shortly:
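HEK-293 GP2 cells, PTHR1 + GloSensor cAMP; 3000 cells/well, o/n. Luciferin + IBMX 0.5mM each (stock), 1 hr 37C. Cpd titration, 1 hr 37C. Lum after 15 min RT. Ctrl M-PTH(1-15) top 10uM.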

The nature of assay [7]: qHTS of pediatric cancer cell lines to identify multiple opportunities for drug repurposing: Primary screen for TC32 cells (AID 1347089). Further: nearly all actives have a fitted effect of over 60% in size. The method, boiled down: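 Measured quantity: luminescence from CellTiter-Glo, reflecting metabolically active TC32 cells following 48 h of compound. Curves came straight from multi-point titrations, with 8 or 11 points in primary and 11 in confirmatory screening.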

A short description of assay [8]: qHTS of pediatric cancer cell lines to identify multiple opportunities for drug repurposing: Primary screen for SJ-GBM2 cells (AID 1347091). Put shortly:
(§1)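 Cell viability, CellTiter-Glo luminescence; 500-1,000 cells/well, 8- or 11-point titration, 48 h compound exposure at 37 degrees C, 5% CO2. Controls: DMSO neutral, bortezomib 2.3 µM final as positive.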

The nature of assay [9]: qHTS of pediatric cancer cell lines to identify multiple opportunities for drug repurposing: Primary screen for SK-N-MC cells (AID 1347093). Further: series mostly up to about 46 µM. The method, boiled down:
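Metabolically active cells were quantified by ATP-dependent luminescence (CellTiter-Glo, 15 min at room temperature) following 48 h treatment. Cells had been plated at 500-1,000 per well and settled for 5 h beforehand.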

Assay [10] in a line: qHTS of pediatric cancer cell lines to identify multiple opportunities for drug repurposing: Primary screen for BT-37 cells (AID 1347094). Further: potency means the concentration at half of the fitted maximal effect. Put shortly: (§2)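 500-1,000 cells/well; 5 h pre-incubation 37 °C/5% CO2; compound pinned; 48 h; CellTiter-Glo, 15 min RT; luminescence. MIPE 11-pt from 0.78 nM, NPC 8-pt from 0.59 nM final. Bortezomib 2.3 µM final as positive control.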
Assay [11] is described as follows: qHTS of pediatric cancer cell lines to identify multiple opportunities for drug repurposing: Primary screen for NB-EBc1 cells (AID 1347095). Further: potency means the concentration at half of the fitted maximal effect. The method, boiled down: as §2
Assay [12] is described as follows: qHTS of pediatric cancer cell lines to identify multiple opportunities for drug repurposing: Primary screen for U-2 OS cells (AID 1347096). Further: nearly all actives have a fitted effect of over 50% in size. The method, boiled down: (§3)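 Cells (500-1,000/well) rested 5 h, then received compounds for 48 h; metabolically active cells were measured by CellTiter-Glo luminescence. Final concentrations spanned up to 46 µM (MIPE, 11-point) or 0.59 nM-46 µM (NPC, 8-point) in primary screens, 11-point in follow-ups.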

A short description of assay [13]: qHTS of pediatric cancer cell lines to identify multiple opportunities for drug repurposing: Primary screen for NB1643 cells (AID 1347099). Further: nearly all actives have a fitted effect of over 50% in size. The method, boiled down: as §2
Assay [14] can be described thus: qHTS of pediatric cancer cell lines to identify multiple opportunities for drug repurposing: Primary screen for LAN-5 cells (AID 1347100). The method, boiled down:
as §3

Assay [15] is described as follows: qHTS of pediatric cancer cell lines to identify multiple opportunities for drug repurposing: Primary screen for Saos-2 cells (AID 1347097). Further: nearly all actives have a fitted effect of over 40% in size. Further: potency means the concentration at half of the fitted maximal effect. The method, boiled down: as §2
The nature of assay [16]: qHTS of pediatric cancer cell lines to identify multiple opportunities for drug repurposing: Primary screen for SK-N-SH cells (AID 1347098). Further: nearly all actives have a fitted effect of over 65% in size. Further: potency means the concentration at half of the fitted maximal effect. The method, boiled down: as §3
Assay [17] in a line: qHTS of pediatric cancer cell lines to identify multiple opportunities for drug repurposing: Primary screen for DAOY cells (AID 1347090). Further: nearly all actives have a fitted effect of over 55% in size. Further: potency means the concentration at half of the fitted maximal effect. The method, boiled down: as §1
Assay [18] is described as follows: qHTS of pediatric cancer cell lines to identify multiple opportunities for drug repurposing: Primary screen for A673 cells (AID 1347092). Further: nearly all actives have a fitted effect of over 45% in size. Further: potency means the concentration at half of the fitted maximal effect. The method, boiled down:
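Cells are plated, rested 5 h, dosed by pintool, incubated 48 h, then lysed with CellTiter-Glo and read by luminescence. DMSO is the neutral control; bortezomib at 2.3 uM final is the positive control.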

In assay [19] the target is Atrial natriuretic peptide receptor 1 (Homo sapiens) (UniProt P16066). The experiment in a line: Natriuretic polypeptide receptor (hNpr1) antagonism - Pilot screen (AID 1347049; calls by dose curve;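 further: HEK293 cells with hNpr1 and GloSensor cGMP luciferase stimulated by 0.1 nM hNppA; agonist-evoked cGMP luminescence read 20 min after hNppA addition; series mostly up to about 58 µM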). The method, boiled down:
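Receptor antagonism read as cGMP-dependent luminescence in hNpr1/pGS-40F HEK293 cells: pre-read after 30 min compound exposure, post-read 20 min after hNppA agonist at 0.1 nM final, all at room temperature, protected from light; A-71915 titration as control.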

Structures are written as SMILES. Values without a mark were called inactive. Results filed as inconclusive are left out. The source made the active and inactive calls. Unless noted, the call rests on the fitted dose curve; in most records, active means well fitted curve in the direction sought with a large enough effect; inconclusive means small, poorly fitted or top-dose-only effect, or another doubt; inactive means no such curve, though single readings can be large; an effect the other way counts as inactive or inconclusive.

Sequence of Atrial natriuretic peptide receptor 2 (Homo sapiens) (P20594 whole entry, looked up): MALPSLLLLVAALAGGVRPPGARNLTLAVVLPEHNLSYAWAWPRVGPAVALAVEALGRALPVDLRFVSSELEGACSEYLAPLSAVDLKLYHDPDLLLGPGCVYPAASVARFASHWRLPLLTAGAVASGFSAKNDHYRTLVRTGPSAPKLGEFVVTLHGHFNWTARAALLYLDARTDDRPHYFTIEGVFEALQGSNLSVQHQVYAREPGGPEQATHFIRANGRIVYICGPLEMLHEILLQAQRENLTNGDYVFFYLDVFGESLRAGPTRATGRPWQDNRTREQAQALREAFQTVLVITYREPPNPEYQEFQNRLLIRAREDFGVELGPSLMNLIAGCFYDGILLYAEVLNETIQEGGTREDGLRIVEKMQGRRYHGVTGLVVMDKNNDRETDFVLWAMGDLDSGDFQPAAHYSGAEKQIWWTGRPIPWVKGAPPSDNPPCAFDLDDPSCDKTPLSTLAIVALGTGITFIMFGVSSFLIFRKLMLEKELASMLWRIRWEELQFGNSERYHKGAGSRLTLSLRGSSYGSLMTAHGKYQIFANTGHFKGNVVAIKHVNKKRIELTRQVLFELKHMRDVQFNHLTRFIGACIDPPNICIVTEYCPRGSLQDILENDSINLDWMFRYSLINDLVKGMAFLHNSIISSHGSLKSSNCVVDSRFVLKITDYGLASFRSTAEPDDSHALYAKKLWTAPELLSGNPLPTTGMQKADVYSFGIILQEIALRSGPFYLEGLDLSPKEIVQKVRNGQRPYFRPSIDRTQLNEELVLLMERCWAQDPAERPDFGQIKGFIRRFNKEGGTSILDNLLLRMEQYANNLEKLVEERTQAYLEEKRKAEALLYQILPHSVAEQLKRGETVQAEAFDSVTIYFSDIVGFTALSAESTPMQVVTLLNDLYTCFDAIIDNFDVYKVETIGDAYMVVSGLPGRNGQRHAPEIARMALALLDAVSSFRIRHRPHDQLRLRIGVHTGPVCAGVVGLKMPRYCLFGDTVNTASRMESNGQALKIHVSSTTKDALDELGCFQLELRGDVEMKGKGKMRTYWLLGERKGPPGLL
Sequence of Parathyroid hormone/parathyroid hormone-related peptide receptor (Homo sapiens) (Q03431 whole entry, looked up): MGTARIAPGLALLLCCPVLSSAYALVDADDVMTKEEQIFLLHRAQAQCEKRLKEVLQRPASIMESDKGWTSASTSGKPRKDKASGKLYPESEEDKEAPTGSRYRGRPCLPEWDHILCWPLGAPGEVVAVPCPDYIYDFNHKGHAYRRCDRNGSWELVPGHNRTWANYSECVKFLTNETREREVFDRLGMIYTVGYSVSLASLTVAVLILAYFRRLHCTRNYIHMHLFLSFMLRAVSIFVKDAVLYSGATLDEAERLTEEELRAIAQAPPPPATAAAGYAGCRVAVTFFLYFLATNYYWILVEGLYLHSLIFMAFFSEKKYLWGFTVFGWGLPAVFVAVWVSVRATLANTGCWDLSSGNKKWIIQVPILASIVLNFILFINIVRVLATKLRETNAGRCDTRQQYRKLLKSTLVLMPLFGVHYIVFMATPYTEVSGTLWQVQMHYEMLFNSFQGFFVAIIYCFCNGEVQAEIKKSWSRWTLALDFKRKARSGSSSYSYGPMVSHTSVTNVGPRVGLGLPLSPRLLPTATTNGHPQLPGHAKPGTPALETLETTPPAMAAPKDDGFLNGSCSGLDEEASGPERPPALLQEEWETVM
Sequence of Tyrosine-protein phosphatase non-receptor type substrate 1 (Homo sapiens) + Leukocyte surface antigen CD47 (Homo sapiens) (P78324 whole entry, looked up, the tested form may be a part): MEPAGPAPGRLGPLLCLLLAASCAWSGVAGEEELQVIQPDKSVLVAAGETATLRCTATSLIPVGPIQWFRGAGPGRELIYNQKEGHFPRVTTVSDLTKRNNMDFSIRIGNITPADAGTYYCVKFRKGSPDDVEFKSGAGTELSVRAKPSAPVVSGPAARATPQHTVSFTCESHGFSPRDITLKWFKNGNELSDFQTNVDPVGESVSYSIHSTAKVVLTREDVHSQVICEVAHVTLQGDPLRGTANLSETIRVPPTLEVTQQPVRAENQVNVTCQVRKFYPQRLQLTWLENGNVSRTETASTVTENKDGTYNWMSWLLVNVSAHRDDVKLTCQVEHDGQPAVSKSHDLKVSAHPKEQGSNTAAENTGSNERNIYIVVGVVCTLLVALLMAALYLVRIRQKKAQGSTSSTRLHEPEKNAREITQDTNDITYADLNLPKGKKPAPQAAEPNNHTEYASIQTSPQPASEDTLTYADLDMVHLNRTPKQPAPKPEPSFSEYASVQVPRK
Sequence of Tyrosine-protein phosphatase non-receptor type substrate 1 (Homo sapiens) + Leukocyte surface antigen CD47 (Homo sapiens) (Q08722 whole entry, looked up, the tested form may be a part): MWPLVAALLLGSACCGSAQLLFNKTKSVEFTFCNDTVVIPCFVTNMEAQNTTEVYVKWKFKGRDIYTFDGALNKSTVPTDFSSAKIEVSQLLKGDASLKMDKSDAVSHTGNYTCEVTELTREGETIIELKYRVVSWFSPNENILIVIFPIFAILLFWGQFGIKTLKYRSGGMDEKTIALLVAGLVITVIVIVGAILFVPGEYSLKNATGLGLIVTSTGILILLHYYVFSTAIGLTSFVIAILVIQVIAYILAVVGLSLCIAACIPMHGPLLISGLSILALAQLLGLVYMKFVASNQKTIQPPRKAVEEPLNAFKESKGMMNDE
Sequence of Atrial natriuretic peptide receptor 1 (Homo sapiens) (P16066 whole entry, looked up): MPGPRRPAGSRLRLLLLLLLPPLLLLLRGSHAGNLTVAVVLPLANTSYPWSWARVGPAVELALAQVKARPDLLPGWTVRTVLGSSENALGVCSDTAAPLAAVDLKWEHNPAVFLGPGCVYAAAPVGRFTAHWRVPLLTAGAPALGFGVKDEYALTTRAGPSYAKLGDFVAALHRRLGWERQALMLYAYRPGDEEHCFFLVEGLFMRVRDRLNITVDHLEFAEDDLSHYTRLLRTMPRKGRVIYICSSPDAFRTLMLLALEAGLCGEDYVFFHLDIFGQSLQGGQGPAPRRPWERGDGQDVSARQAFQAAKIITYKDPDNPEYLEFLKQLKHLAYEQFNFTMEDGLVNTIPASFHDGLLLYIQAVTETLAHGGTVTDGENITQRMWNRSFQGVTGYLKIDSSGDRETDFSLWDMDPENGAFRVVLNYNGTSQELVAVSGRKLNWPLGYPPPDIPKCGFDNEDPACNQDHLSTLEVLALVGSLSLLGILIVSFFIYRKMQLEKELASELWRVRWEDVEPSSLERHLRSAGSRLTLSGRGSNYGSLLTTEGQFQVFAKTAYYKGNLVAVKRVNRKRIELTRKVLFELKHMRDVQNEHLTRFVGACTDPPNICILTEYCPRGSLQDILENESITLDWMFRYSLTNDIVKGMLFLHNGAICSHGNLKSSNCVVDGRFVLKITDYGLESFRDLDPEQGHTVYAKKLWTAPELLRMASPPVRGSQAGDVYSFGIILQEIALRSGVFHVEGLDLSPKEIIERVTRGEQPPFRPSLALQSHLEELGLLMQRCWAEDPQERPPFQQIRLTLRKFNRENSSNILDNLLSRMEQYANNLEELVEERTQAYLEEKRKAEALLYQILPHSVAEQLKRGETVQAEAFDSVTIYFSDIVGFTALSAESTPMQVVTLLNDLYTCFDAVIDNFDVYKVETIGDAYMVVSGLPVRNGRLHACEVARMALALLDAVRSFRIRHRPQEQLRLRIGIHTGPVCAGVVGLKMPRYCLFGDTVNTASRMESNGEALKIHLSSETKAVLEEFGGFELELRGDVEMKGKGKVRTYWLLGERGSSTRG

For `CC1=C(CC(=O)O)c2cc(F)ccc2/C1=C\c1ccc(S(C)(=O)=O)cc1`, the Potency result in [1], in assay [3], in [4], in assay [6], in assay [7] and in [8] was “inactive” throughout. Further, the Potency result in assay [9], in assay [10], in assay [11], in assay [12], in assay [13] and in [14] was “inactive” in each case. Also, the compound was classed as inactive in [2] and in [5].

Regarding `C=Cc1c(C)c2cc3[nH]c(cc4nc(cc5nc(cc1[nH]2)C(C)=C5CCC(=O)O)C(CCC(=O)O)=C4C)c(C)c3C=C`, the Potency entry in assay [1], in assay [4], in assay [6], in [7], in assay [8] and in assay [9] was “inactive” each time. Besides, the Potency entry in [10], in [11], in assay [12], in assay [15], in assay [16] and in [13] was “inactive” each time. Further, in assay [14], the Potency entry was “inactive”. Further, the result in assay [5] was inactive.

Turning to `CSc1ccc2c(c1)N(CCC1CCCCN1C)c1ccccc1S2` (configuration not stated), the Potency in [1] was 18.4 µM (active); in assay [17], 16.8 µM (active); in assay [18] it was 21.1 µM (active); in assay [10] it was 24.6 µM (active); in [15], 23.7 µM (active). Also, the Potency result in assay [4], in [6] and in [11] was “inactive” each time. Moreover, the outcome in assay [5] was inactive.

Turning to `Cc1cc(N)c2ccccc2[n+]1CCCCCCCCCC[n+]1c(C)cc(N)c2ccccc21`, the Potency entry in [1], in assay [3] and in assay [6] was “inactive” each time. In addition, the compound was classed as inactive in [2], in assay [19] and in assay [5].

As to `CCN(CC)CCCC(C)Nc1c2ccc(Cl)cc2nc2ccc(OC)cc12` (configuration not stated), the Potency in assay [1] was 6.32 µM (active); in assay [10], 27.6 µM (active); in assay [11] it was 15 µM (active); in assay [16], 5.45 µM (active). The Potency result in assay [3], in assay [4], in assay [6] and in assay [12] was “inactive” throughout.

In the case of `CC1=C(CC(=O)O)c2cc(F)ccc2/C1=C\c1ccc(S(C)=O)cc1` (configuration not stated), the Potency result in [1], in assay [3], in assay [4], in assay [6], in assay [7] and in assay [17] was “inactive” in each case. For the same compound, the Potency entry in assay [8], in assay [18], in assay [10], in assay [11], in [12] and in [15] was “inactive” in each case. For the same compound, the Potency entry in assay [16], in assay [13] and in assay [14] was “inactive” each time.

Consider `CN(C)CC[C@@H](c1ccc(Cl)cc1)c1ccccn1`, for which the Potency entry in assay [1], in assay [4], in assay [6], in assay [7], in [17] and in assay [8] was “inactive” throughout. The Potency entry in assay [18], in [9], in assay [10], in [11], in assay [12] and in assay [15] was “inactive” throughout. The Potency result in assay [13] and in [14] was “inactive” each time.

As for `NCCNCCNCCN`, the Potency entry in [1], in [4], in [7], in [17], in assay [8] and in [18] was “inactive” throughout. The Potency result in assay [9], in assay [10], in assay [11], in assay [12], in assay [15] and in assay [16] was “inactive” throughout. Besides, the Potency result in assay [13] and in assay [14] was “inactive” in each case.

In the case of `C#CCN(C)Cc1ccccc1`, the Potency entry in assay [1], in assay [3], in assay [4], in assay [6], in assay [7] and in [17] was “inactive” in each case. The Potency entry in assay [8], in [18], in assay [9], in [10], in assay [11] and in assay [12] was “inactive” throughout. Besides, the Potency entry in [15], in assay [13] and in [14] was “inactive” in each case. The call in [2] and in assay [5] was inactive.

Take `c1ccc2c(CC3=NCCN3)cccc2c1`: the Potency entry in assay [1], in assay [4], in assay [7], in assay [17], in [8] and in assay [18] was “inactive” each time. For the same compound, the Potency result in assay [11], in assay [12], in [16], in assay [13] and in assay [14] was “inactive” in each case.

(Values after PubChem BioAssay (NCATS).)
